According to PubChem BioAssay:
Results filed as inconclusive are left out. Active and inactive are the calls of the source.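 The calls were made as follows, unless noted: active = viability at or below 10% of carrier control in both of two separate runs; inconclusive = viability at or below 10% in only one of the two runs; inactive = the rest.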

Experiments:
[1] = reducers of endogenous Her2 protein level, primary screen, SKBR3 breast tumor cells, AlphaScreen, ATP viability (AID 461;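 active = Her2 level under about 52% in both replicate screens, with viability over 70% of control, limit read from the data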;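 as to Her2 level: lower value means less Her2 protein in the cells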;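 as to viability: percent of carrier control wells set as 100% viability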); settings: 18-24 h, measured here: SKBR3 viability, ATP luminescence, at 10 µM
[2] = target: Receptor tyrosine-protein kinase erbB-2 (Homo sapiens) (UniProt P04626); assay: as above; settings: 18-24 h, at 10 µM, stronger effect = lower value
Chain of Receptor tyrosine-protein kinase erbB-2 (Homo sapiens) (P04626 whole entry, looked up): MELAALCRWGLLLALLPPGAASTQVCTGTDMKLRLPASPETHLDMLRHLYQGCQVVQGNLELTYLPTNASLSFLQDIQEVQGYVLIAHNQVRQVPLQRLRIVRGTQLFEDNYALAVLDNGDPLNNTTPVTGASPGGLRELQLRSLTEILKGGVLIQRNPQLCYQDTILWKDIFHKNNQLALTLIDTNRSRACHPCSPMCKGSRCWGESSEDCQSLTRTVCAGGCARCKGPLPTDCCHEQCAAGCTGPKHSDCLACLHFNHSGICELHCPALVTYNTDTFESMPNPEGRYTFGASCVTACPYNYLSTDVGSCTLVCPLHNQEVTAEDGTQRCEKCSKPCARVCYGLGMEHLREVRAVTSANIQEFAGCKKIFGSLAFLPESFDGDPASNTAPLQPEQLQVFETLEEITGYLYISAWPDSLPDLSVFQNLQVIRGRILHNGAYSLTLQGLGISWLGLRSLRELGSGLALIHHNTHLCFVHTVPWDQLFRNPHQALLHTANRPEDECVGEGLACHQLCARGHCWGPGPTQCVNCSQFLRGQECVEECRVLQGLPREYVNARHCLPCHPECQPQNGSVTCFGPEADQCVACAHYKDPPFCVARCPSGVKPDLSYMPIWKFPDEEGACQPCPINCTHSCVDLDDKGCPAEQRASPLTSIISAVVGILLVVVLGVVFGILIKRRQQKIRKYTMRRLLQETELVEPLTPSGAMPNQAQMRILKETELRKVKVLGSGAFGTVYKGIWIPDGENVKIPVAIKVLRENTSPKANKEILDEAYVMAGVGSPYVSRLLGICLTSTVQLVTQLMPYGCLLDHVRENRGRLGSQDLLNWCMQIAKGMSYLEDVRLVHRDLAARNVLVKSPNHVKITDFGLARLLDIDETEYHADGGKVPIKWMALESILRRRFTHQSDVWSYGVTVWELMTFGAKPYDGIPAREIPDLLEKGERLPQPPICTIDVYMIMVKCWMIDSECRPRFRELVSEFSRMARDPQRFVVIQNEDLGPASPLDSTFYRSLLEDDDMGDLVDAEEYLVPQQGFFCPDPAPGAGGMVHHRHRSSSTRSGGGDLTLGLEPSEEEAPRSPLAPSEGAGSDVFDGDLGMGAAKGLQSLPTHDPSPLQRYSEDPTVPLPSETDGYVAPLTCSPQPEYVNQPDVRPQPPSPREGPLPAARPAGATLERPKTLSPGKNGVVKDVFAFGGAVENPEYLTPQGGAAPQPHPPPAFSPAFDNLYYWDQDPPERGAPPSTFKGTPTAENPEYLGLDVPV

[3] = SK-BR-3 cell growth inhibitors, pilot screen, 24 h, human (AID 572); settings: SK-BR-3 viability, CellTiter-Glo luminescence, at 10 µM, stronger effect = lower value;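 also: compound exposure lasted between 18 and 24 h rather than exactly 24 h; 100% = carrier-treated control wells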
[4] = HUVEC growth inhibition – cell-based, human, primary screen (AID 575;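 active = viability at or below 30% in both replicate assays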;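 also: 100% = median of untreated cell wells with 0.1% DMSO on each plate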); settings: HUVEC proliferation, CellTiter-Glo luminescence, 72 h; at 10 µM; stronger effect = lower value
[5] = growth inhibitors of H69AR lung tumor, primary screen, human, duplicate replicates (AID 580;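 active = viability at or under a set limit in both replicates, limit being median viability minus 3 SD, cut at about 48% in these data, passing the limit was not always enough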;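 also: 100% = mean luminescence of untreated wells and 0% = no signal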); settings: H69AR lung tumor cells viability, ATP luminescence, 72 h; at 10 µM; stronger effect = lower value
[6] = reversal of MRP1-mediated doxorubicin resistance, pilot screen, H69AR cells, doxorubicin co-treatment (AID 601;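 active = viability loss from added drug above about 55%, and viability with drug at most 40%, in both replicates, limit read from the data, passing the limit was not always enough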); settings: CellTiter-Glo, 72 h, at 10 µM; for differential viability (reversal): stronger effect = higher value
[7] = 384-well plate pilot, post-Golgi transport modulator project, inhibition of yeast transport mutant growth (AID 636; in the data active = inhibition above about 31%); settings: absorbance 615 nm, about 18 h, stronger effect = higher value
[8] = growth suppression of yeast trafficking mutant, preliminary HTS, modulators of trafficking downstream of Golgi apparatus project, 1536-format plate, OD 615 nm (AID 637; in the data active = inhibition above about 30%); settings: yeast transport mutant growth, absorbance 615 nm, 18 h; stronger effect = higher value
[9] = OD615 S. cerevisiae growth inhibition, permissive medium, pilot counter-assay, permissive growth control for S. cerevisiae lifespan shortening project (AID 705;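 active = growth inhibition above 25% in both replicates, a cutoff set 3 SD above the mean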); settings: OD615, 24 h, at 10 µM, stronger effect = higher value
[10] = Restrictive medium S. cerevisiae growth inhibition, OD615, pilot screen of yeast lifespan reduction project, restrictive growth control (AID 706;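 active = growth inhibition above a set limit, 3 SD over mean compound inhibition, in both replicates, cut at about 43% in these data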;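 also: modified DeaD lifespan yeast strain shifted to restrictive glucose medium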); settings: OD615, 48 h, at 10 µM, stronger effect = higher value
[11] = viability gain of MRP-1-high H69AR cells under doxorubicin, pilot screen, MRP-1 activator project, CellTiter-Glo, duplicate (AID 807;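 active = viability increase at or above a cutoff of the median across tested compounds plus 3 SD, cut at about 8.5% in these data, passing the limit was not always enough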;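 also: compound pretreatment 18-22 h then 72 h combined with doxorubicin; 0% = doxorubicin alone and 100% = vehicle without doxorubicin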); settings: H69AR viability with doxorubicin, CellTiter-Glo luminescence; at 10 µM; stronger effect = higher value
[12] = growth suppression of beta-catenin knockout HCT116, pilot screen, human colon tumor cells (AID 823;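 active = cell viability at or below a set limit in both duplicate runs, the limit being the all-compound median minus 4 SD, cut at about 23% in these data, passing the limit was not always enough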;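 also: 0% = wells killed by 20 µM Hyamine and 100% = untreated DMSO cell wells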); settings: CellTiter-Glo, 60 h, at 10 µM, stronger effect = lower value
[13] = growth suppression of PTEN-deleted HCT116, pilot screen, cell-based, HCT116 clonal line, CellTiter-Glo (AID 824;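 active = viability at or below 27.92% in each of two runs, the all-compound median minus 4 SD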;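 also: 0% = 20 µM Hyamine control and 100% = vehicle cell control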); settings: 60 h, at 10 µM, stronger effect = lower value
[14] = inhibitors of the yeast RAM network, pilot screen, dse1pr::URA3 reporter, 5-FOA selection (AID 869;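 active = inhibition over a set limit, the all-compound mean plus 3 SD, in both replicate runs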;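 also: 0% = DMSO wells with no growth and 100% = 10 µM 1-NA-PP1 with full growth; RAM network block rescues cells from 5-FOA so hits raise OD615 growth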); settings: S. cerevisiae dse1pr::URA3 5-FOA growth, OD615, 2 d; at 10 µM; stronger effect = higher value; strain carries analog-sensitive mutant Cbk1 kinase
[15] = RAM signaling pathway blockade in yeast – S. cerevisiae, Pdr1DBD-CYC8 efflux-inhibited sensitized strain, primary screen (AID 1298;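 active = RAM network inhibition above 8.4% in each of two replicates, 3 SD over the compound average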;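 also: 0% = DMSO untreated cells without growth and 100% = 10 µM 1-NA-PP1 full growth; higher means more yeast growth rescued from 5-FOA killing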); settings: S. cerevisiae cbk1-as DSE1-URA3 strain, 5-FOA growth OD615, 2 d; at 50 µM; stronger effect = higher value
[16] = H69AR cells + 2 uM doxorubicin, measured here: viability with 2 uM doxorubicin, stronger effect = lower value
[17] = H69AR cells, compound alone cytotoxicity

Row | SMILES | viability [1] | Her2 level [2] | viability [3] | viability [4] | viability [5] | differential viability (reversal) ([6]; H69AR cells + 2 uM doxorubicin) | viability [6, 16] | viability [6, 17] | inhibition [7] | inhibition [8] | growth inhibition [9] | growth inhibition [10] | viability increase [11] | viability [12] | viability [13] | inhibition [14] | RAM network inhibition [15]
1 | Cc1ccc(C2CC(c3ccc(C)cc3)n3nc(N)nc3N2)cc1 (stereo not given) | 95% | 109% (inactive) | 95% (inactive) | 102% (inactive) | 88.5% (inactive) | -8.68% (inactive) | 97.1% | 88.5% | -1.79% (inactive) | -1% (inactive) | 1.83% (inactive) | 12.3% (inactive) | -0.92% (inactive) | 96.7% (inactive) | 93.1% (inactive) | 1.34% (inactive) | 1.75% (inactive)
2 | c1ccc(C2(Cn3ccc4ccccc43)OCCO2)cc1 | 89% | 104% (inactive) | 89% (inactive) | 93.7% (inactive) | 94.9% (inactive) | 7.87% (inactive) | 87.1% | 94.9% | -0.78% (inactive) | 3.44% (inactive) | -4.05% (inactive) | -10.5% (inactive) | -3.2% (inactive) | 81.6% (inactive) | 81.8% (inactive) | 1.63% (inactive) | 6.65% (inactive)
3 | COc1ccc(S(=O)(=O)N2Cc3ccccc3CC2C(=O)Nc2ccc(O)cc2)cc1OC (stereo not given) | 91% | 106% (inactive) | 91% (inactive) | 76.3% (inactive) | 77.4% (inactive) | 1.23% (inactive) | 76.2% | 77.4% | -4.27% (inactive) | -0.83% (inactive) | -18.6% (inactive) | -18.4% (inactive) | -4.42% (inactive) | 96.6% (inactive) | 87.5% (inactive) | 1.39% (inactive) | 11.6% (inactive)
4 | CCS(=O)(=O)c1nc2ccccc2n1Cc1ccccc1Cl | 101% | 93% (inactive) | 101% (inactive) | 109% (inactive) | 74.1% (inactive) | -9.51% (inactive) | 83.6% | 74.1% | -0.27% (inactive) | 5.33% (inactive) | -25.4% (inactive) | -20.7% (inactive) | -4.6% (inactive) | 71% (inactive) | 61.5% (inactive) | -0.515% (inactive) | 5.91% (inactive)
5 | CCOC(=O)c1ccccc1NC(=O)c1cccnc1 | 83% | 117% (inactive) | 83% (inactive) | 94.8% (inactive) | 96.1% (inactive) | 1.67% (inactive) | 94.4% | 96.1% | 1.95% (inactive) | -4.59% (inactive) | -11.9% (inactive) | -21.3% (inactive) | 0.06% (inactive) | 104% (inactive) | 102% (inactive) | 1.57% (inactive) | 2.22% (inactive)
6 | O=C(Nc1ccncc1)c1cccc(F)c1 | 103% | 130% (inactive) | 103% (inactive) | 91.5% (inactive) | 92% (inactive) | -0.005% (inactive) | 92% | 92% | -3.08% (inactive) | -2.33% (inactive) | -5.12% (inactive) | 3.45% (inactive) | -1.19% (inactive) | 98.4% (inactive) | 91.4% (inactive) | -0.02% (inactive) | 2.86% (inactive)
7 | COC(=O)CCC(=O)Nc1ccc(OC)cc1 | 104% | 84% (inactive) | 104% (inactive) | 121% (inactive) | 85.1% (inactive) | -13.2% (inactive) | 98.3% | 85.1% | -6.22% (inactive) | 0.98% (inactive) | -2.88% (inactive) | -6.16% (inactive) | -1.06% (inactive) | 98.6% (inactive) | 101% (inactive) | 0.605% (inactive) | 2.52% (inactive)
8 | Brc1ccccc1-c1nc(-c2ccccc2)no1 | 88% | 84.5% (inactive) | 88% (inactive) | 89.1% (inactive) | 74.3% (inactive) | -8.99% (inactive) | 83.3% | 74.3% | -2.6% (inactive) | -8% (inactive) | -7.54% (inactive) | 8.43% (inactive) | -5.68% (inactive) | 72% (inactive) | 70.6% (inactive) | 0.565% (inactive) | 3.53% (inactive)
9 | COc1ccc(OC)c(C2C(C(=O)Nc3ccc(F)cc3)=C(C)Nc3nc(CCCO)nn32)c1 (stereo not given) | 101% | 120% (inactive) | 101% (inactive) | 91% (inactive) | 101% (inactive) | 5.54% (inactive) | 95.4% | 101% | 0.13% (inactive) | -0.83% (inactive) | -9.55% (inactive) | 7.19% (inactive) | -0.62% (inactive) | 99.6% (inactive) | 99.1% (inactive) | -1.06% (inactive) | -0.42% (inactive)
10 | CC1Cn2c(nnc2-c2ccc(F)cc2)S1 (stereo not given) | 112% | 105% (inactive) | 112% (inactive) | 107% (inactive) | 93.7% (inactive) | -1.42% (inactive) | 95.2% | 93.7% | -2.4% (inactive) | -4% (inactive) | -9.71% (inactive) | -14.2% (inactive) | -0.42% (inactive) | 112% (inactive) | 101% (inactive) | 1.92% (inactive) | 3.35% (inactive)
